Shown are actives, neighbours in structure and some others; about 9.3% of the full set was active somewhere.
NPC1 promoter act: activators of NPC1 promoter; AID 485313; Potency, µM (top dose mostly 9.22 µM), usual class: activators; Huh7 NPC1 promoter luciferase reporter, 24 h; actives 2.4% (n = 320,000); also: nearly all actives have a fitted effect of over 60% in size
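Compounds in DMSO were transferred onto Huh7 NPC1-luciferase reporter cells pre-incubated 2 h; after 24 h at 37 °C, Amplite reagent was dispensed and luminescence recorded 10 min later.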
SMN2 splice up: SMN2 splice variant enhancement | HEK293 SMN2-luciferase splicing reporter, luminescence, 30-36 h | Potency, µM (top dose mostly 46.1 µM), actives largely listed as activators | actives 2.8% (n = 210,000); also: nearly all actives have a fitted effect of over 55% in size
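HEK293 cells carry an SMN2 […]–luciferase reporter in which exon 7 inclusion puts luciferase in frame. Cells were plated 10-12 h before compound addition, then incubated 30-36 h at 37C. ONE-Glo luminescence was read; sodium butyrate at 4.5 mM final served as control.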
FLuc counter: inhibits or activates purified firefly luciferase, miR-21 counter-screen; P08659; purified FLuc, Km substrates, luminescence inhibition; Potency, µM (doses to about 57.5 µM), usual class: inhibitors; actives 6.9% (n = 360,000); also: nearly all actives have a fitted effect of over 55% in size
Target sequence (P08659 whole entry, looked up): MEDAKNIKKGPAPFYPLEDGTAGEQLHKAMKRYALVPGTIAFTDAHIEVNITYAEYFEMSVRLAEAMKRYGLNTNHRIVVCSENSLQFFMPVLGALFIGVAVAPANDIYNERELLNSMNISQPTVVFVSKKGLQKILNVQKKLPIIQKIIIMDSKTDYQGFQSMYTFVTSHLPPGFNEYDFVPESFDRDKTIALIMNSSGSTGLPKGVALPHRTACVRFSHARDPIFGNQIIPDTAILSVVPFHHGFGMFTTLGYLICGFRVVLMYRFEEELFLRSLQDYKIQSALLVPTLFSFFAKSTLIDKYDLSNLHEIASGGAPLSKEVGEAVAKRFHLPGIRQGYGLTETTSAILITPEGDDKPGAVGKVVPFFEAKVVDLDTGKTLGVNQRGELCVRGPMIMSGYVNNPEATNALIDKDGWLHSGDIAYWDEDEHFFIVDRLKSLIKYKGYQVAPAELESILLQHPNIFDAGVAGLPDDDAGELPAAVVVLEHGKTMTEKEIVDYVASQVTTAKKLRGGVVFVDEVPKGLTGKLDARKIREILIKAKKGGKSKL
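Biochemical qHTS of compounds, final roughly 60 µM downward over six points, against 10 nM purified firefly luciferase using Km concentrations of substrates (10 uM D-luciferin, 10 uM ATP) in Tris acetate pH 7.5 buffer; luminescence output.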
Rab9 promoter act: activators of Rab9 promoter; Huh7 Rab9 promoter-luciferase reporter, luminescence, 24 h; Potency, µM (doses to about 9.22 µM), hits mostly activators; actives 2.8% (n = 320,000); AID 485297; also: nearly all actives have a fitted effect of over 60% in size
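Huh7 reporter line, Rab9 promoter upstream of luciferase. Compound exposure 24 h at 37 °C in reduced-serum medium with 10% FBS. Read-out: luminescence.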
ELG1 DNA repair: blocks ELG1-dependent DNA repair in HEK293T cells | HEK293T ELG1-luciferase reporter, luminescence, 16 h; DNA damage induced by 5-fluorouridine | actives 2.3% (n = 330,000) | Potency, µM (highest dose often 46.1 µM), hits mostly inhibitors; also: nearly all actives have a fitted effect of over 55% in size
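Luminescence from the luciferase reporter, measured 30 min after ONE-Glo reagent at room temperature, was the read-out. Beforehand, 2,000 cells per well were exposed for 16 hr at 37 °C to 5-fluorouridine together with compound or vehicle.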
ELG1 genotox: induces genotoxicity in HEK293T cells with luciferase-tagged ELG1; actives 1.3% (n = 330,000); Potency, µM (doses to about 46 µM), hits mostly activators; HEK293T ELG1-luciferase reporter, luminescence, 16 h; AID 504466; also: nearly all actives have a fitted effect of over 60% in size
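Screening used a luciferase reporter fused to human ELG1 in HEK293T cells. Luminescence was read on a CCD plate imager after 16 hr exposure and 30 min ONE-Glo incubation.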
Numbers stand for hits; – = inactive; ? = inconclusive; · = no result given; [ ] = dose if it differs, or a comment. Calls follow the shape of the dose curve; as a rule, active = well fitted curve in the direction sought with a large enough effect; inconclusive = small, poorly fitted or top-dose-only effect, or another doubt; inactive = no such curve, though single readings can be large; an effect the other way counts as inactive or inconclusive.

SMILES	NPC1 promoter act	SMN2 splice up	FLuc counter	Rab9 promoter act	ELG1 DNA repair	ELG1 genotox
NCCN	·	–	·	·	·	·
O=C(C1CCN(S(=O)(=O)c2cccs2)CC1)N1CCCCC1	3.55µM	·	4.26µM	?	?	?
COc1ccccc1N1CCN(C(=O)/C=C/c2ccco2)CC1	–	·	?	–	?	–
Brc1ccc(Nc2nc(-c3cccnc3)cs2)cc1	–	14µM	?	–	?	?
O=C(Nc1nc(-c2ccccn2)cs1)c1ccc(Br)s1	–	–	19µM	–	–	?
COc1ccc2nc(N=NC3=C(O)CC(C)(C)CC3=O)sc2c1	–	–	?	–	–	–
COc1ccc(NC2=NCCCCC2)cc1	–	·	–	–	?	–
COc1ccccc1NC(=S)NNC(=O)c1ccccc1Br	–	5.01µM	?	?	?	–
COc1ccc(C2c3[nH]c4ccccc4c3CCN2C(=O)Cc2nonc2C)c(F)c1 (centres undefined)	–	·	4.78µM	?	?	–
COc1ccc(C2C(C(=O)NCc3ccco3)c3ccccc3C(=O)N2C)cc1 (centres undefined)	–	–	–	–	–	–
Cc1cc(Cl)cc2sc(NC(=O)C3CC3)nc12	–	·	–	–	?	–
COc1cccc2cc(C(C)=O)oc12	–	–	–	–	–	–
CC(C)OP(=O)(OC(C)C)C(Nc1ccc([N+](=O)[O-])cc1)c1cccc([N+](=O)[O-])c1 (centres undefined)	–	·	–	–	–	–
C/C(=N\N(c1ccccc1)c1ccccc1)c1ccc(O)cc1	–	·	–	–	–	–
COc1cccc(N2CCN(C(=O)c3ccc(CS(=O)Cc4ccc(C)cc4)o3)CC2)c1 (centres undefined)	–	·	–	–	14.6µM	–
COc1ccc(CNC(=O)Cc2csc3ccccc23)cc1OC	·	–	?	·	·	·
CCc1ccc(-c2nc(CN3CCC(C(=O)NCCN(CC)c4ccccc4)CC3)c(C)o2)cc1	–	–	–	–	21µM	–
O=C(CC12CC3CC(CC(Br)(C3)C1)C2)OCCN1CCCCC1	–	–	–	–	–	–
Cc1ccc(NC(=O)/C=C/c2cccs2)c([N+](=O)[O-])c1	3.2µM	?	1.5µM	3.2µM	?	?
COc1ccc(CCN2C(=NC(=O)CCC(=O)O)SC3CS(=O)(=O)CC32)cc1OC (centres undefined)	–	–	27µM	–	–	–
COc1cc(/C=C(\C#N)c2nc3c(s2)CCCC3)ccc1O	?	22.4µM	6.01µM	?	?	11.2µM
Nc1[nH]c(N=NC(=O)c2ccccc2)c2ccccc12	1.78µM	2.82µM	4.78µM	1.12µM	?	?
O=C(Nc1ccc(N2CCCC2)cc1)c1cc2ccccc2o1	3.5µM	·	3µM	2µM	?	?
CC(C)CNc1cc(=O)n(C)c(=O)n1C	–	–	–	–	–	–
CN(C)S(=O)(=O)c1cccc(NC(=O)c2ccc(N3CCOCC3)c([N+](=O)[O-])c2)c1	–	–	?	–	18µM	–
SMILES	NPC1 promoter act	SMN2 splice up	FLuc counter	Rab9 promoter act	ELG1 DNA repair	ELG1 genotox
O=C(Cc1ccccc1F)Nc1nc(-c2cccs2)cs1	?	–	11µM	?	?	?
CCCCn1c(SCC(=O)N2CCCC2)nnc1-c1ccccc1	–	–	–	–	–	–
O=C1C(c2ccncc2)=C(O)c2ccccc21	0.71µM	3.2µM	2.1µM	4.5µM	?	?
COc1cccc(C(=O)c2ncc(C(F)(F)F)cc2Cl)c1	–	–	–	–	–	–
O=C(NC(Cc1ccccc1)c1nc2ccccc2[nH]1)c1ccc(Cl)c([N+](=O)[O-])c1 (centres undefined)	–	·	–	–	?	–
COc1ccc(Nc2ncnc3c2cnn3Cc2ccccc2)cc1	–	–	–	–	–	–
S=C(NNC(=S)Nc1ccccc1)Nc1ccccc1	?	·	?	?	?	–
Cc1ccc(NC(=O)CNC(=O)c2ccc3c(c2)OCO3)nc1	–	·	–	–	–	–
CC(C)(C)C1CCC(=O)N(CCSc2ccccc2)CC1 (centres undefined)	2.5µM	·	7.6µM	3.2µM	?	?

High-throughput results: PubChem, National Center for Advancing Translational Sciences (NCATS)
